# MITF TRPM1 HTS – MITF TRPM1 promoter activation in melanoma cells. actives 0.75% (n = 300,000). SK-MEL-5 TRPM1-promoter luciferase, 24 h; % of positive control, neutral wells = 0. activation, % at 12.5 µM;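 active = mean activation of at least 80% with every replicate also reaching 80%; inconclusive = mean reaches 80% but some replicate falls short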;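 note: 0% = neutral control wells and 100% = parthenolide positive control wells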
# APOBEC3G inh – inhibitors of human APOBEC3G DNA deaminase; inhibition, % at 20 µM; actives 0.28% (n = 330,000); recombinant A3G, ssDNA deamination FAM/TAMRA fluorescence;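 active = inhibition of at least 40% at 20 µM, with no more than 30% in the related APOBEC3A deaminase screen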;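 note: plate controls were DMSO wells with A3G for no effect and wells lacking A3G enzyme for full effect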
# Target sequence (Q9HC16 whole entry, looked up): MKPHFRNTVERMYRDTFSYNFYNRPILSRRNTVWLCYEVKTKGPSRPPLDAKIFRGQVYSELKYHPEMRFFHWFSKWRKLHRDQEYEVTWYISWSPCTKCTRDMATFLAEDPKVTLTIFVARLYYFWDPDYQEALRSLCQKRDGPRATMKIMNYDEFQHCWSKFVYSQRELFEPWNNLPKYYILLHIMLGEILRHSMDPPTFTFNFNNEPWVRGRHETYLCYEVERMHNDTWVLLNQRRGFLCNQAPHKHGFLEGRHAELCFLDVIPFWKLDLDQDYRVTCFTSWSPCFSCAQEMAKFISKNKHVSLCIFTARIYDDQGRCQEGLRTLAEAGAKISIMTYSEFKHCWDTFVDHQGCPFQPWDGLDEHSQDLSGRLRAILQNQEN
# PHOSPHO1 inh – blocks human PHOSPHO1 phosphatase activity | Q8TCT1 | recombinant PHOSPHO1, absorbance phosphatase assay | actives 1.1% (n = 290,000) | AID 1565 | inhibition, % at 13.3 µM; in the data active = inhibition above about 60%
# Wnt act – activates Wnt/beta-catenin signaling in a reporter cell assay | activator, plate reader | activation, % at 9.35 µM | actives 1.2% (n = 300,000); in the data active = activation above about 30%, passing the limit was not always enough; inconclusive = no clear call, values can overlap the other calls;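 note: 0% = neutral control wells and 100% = positive control wells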
# APOBEC3A inh – inhibitors of human APOBEC3A DNA deaminase; P31941; recombinant A3A, FAM/TAMRA ssDNA deamination fluorescence; inhibition, % at 20 µM; actives 0.41% (n = 330,000); AID 493011;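 active = at least 40% inhibition at 20 µM here, with at most 30% in a related deaminase screen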;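 note: plate controls were A3A with DMSO for no effect and wells lacking A3A enzyme for full effect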
# Target sequence (P31941 whole entry, looked up): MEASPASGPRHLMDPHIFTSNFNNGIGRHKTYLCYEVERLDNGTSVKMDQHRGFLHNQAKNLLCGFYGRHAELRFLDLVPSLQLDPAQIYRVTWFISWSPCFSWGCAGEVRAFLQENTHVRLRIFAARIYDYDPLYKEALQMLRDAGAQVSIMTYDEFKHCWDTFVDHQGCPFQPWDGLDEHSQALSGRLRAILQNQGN
# esBAF inh – inhibitors of esBAF chromatin remodeling in mouse ES cells. AID 602393. Bmi1-luciferase knock-in reporter, 24 h; 100% = twice the neutral-well signal. reporter increase, % at 12.5 µM. actives 2% (n = 350,000); in the data active = activation above about 40%; inconclusive = no clear call, values can overlap the other calls;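 note: 0% = median of the plate's neutral control wells and 100% = double that signal; a rise in the Bmi1 reporter signal indicates esBAF inhibition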
# * hit, by the source's call; ? = inconclusive; nt = no result given. Only some compounds are listed: those with a hit (about 3.6% of all), similar ones and a draw of the others.
SMILES,MITF TRPM1 HTS,APOBEC3G inh,PHOSPHO1 inh,Wnt act,APOBEC3A inh,esBAF inh
CCCNC(=O)C[C@@H]1C[C@@H]2c3cc(NS(=O)(=O)c4ccc(F)cc4)ccc3O[C@@H]2[C@H](CO)O1,nt,nt,nt,nt,nt,1.1
CCn1c(SC(C)C)nnc1-c1cc(-c2ccccc2)sc1N,nt,-8.3,2.5,16.4,-2.7,68.1*
CCn1c(O)c(C=Nc2ccccc2)oc1=S,33.4,2.7,102.9*,nt,15.7,37.2
CCCNC(=O)N(C)C[C@@H]1Oc2cc(C3=CCCC3)ccc2S(=O)(=O)N([C@H](C)CO)C[C@H]1C,nt,nt,nt,nt,nt,0.4
Fc1ccc(-c2nc3ccccc3[nH]2)cc1,67.1,-9.1,54.2,58.3*,0.6,70.4*
Oc1c(C(c2ccccc2Cl)N2CCCC2)ccc2cccnc12 (stereo not drawn),-73.3,-3.9,1.0,-0.1,5.3,nt
C(#Cc1ccc2c(c1)COc1c3ccccc3nn1-2)c1ccccc1,100.4*,-6.1,nt,31.6*,-2.1,63.5*
CC(=O)COc1ccc2cc(-c3ccccc3)c(=O)oc2c1,nt,-4.7,18.7,18.7,-8.5,-29.7
CCOc1cc(/C=C/c2cccc[n+]2C)ccc1O,nt,32.0,23.5,0.3,81.2,10.0
Fc1cc(Br)ccc1COc1ccc(-c2nnco2)cc1,118.8*,-7.1,46.6,21.8,-2.7,54.6*
CC(C)(C)C1=CC=C(C(C)(C)C)C(=O)C1=O,nt,4.3,66.8*,nt,3.1,nt
CCCCNS(=O)(=O)c1ccc2nc(SCC(=O)Nc3ccccc3)[nH]c2c1,-8.0,-9.7,-9.2,-2.4,-1.8,nt
Nc1nnc(SCCN2C(=O)c3ccccc3C2=O)s1,-9.2,5.6,1.0,nt,3.0,4.6
CCN=c1scc(-c2ccc(F)cc2)n1/N=C/c1ccccn1,91.5*,-9.6,17.2,17.3,0.7,nt
CC(=O)N1CCc2c(sc(NC(=O)C3CC3)c2-c2nc3ccccc3s2)C1,-0.1,-10.8,30.2,-3.0,-2.7,6.5
CCn1cc(SCC(=O)N2CCOCC2)c2ccccc21,39.1,0.3,-2.0,16.2,2.0,51.6*
N=c1oc2cc(O)ccc2cc1C(=O)Nc1ccc(Cl)cc1,53.8,-9.4,43.7,47.4*,-4.4,57.7*
COc1ccc2oc(C(=O)Nc3nnc(C)s3)c(C)c2c1,37.5,-2.8,nt,34.4*,1.8,-22.2
Cc1ccn2cc(-c3cccc(NC(=O)c4ccccc4)c3)nc2c1,105.0*,-5.2,-32.1,17.2,-2.5,nt
Cc1ccc(/C=C/C(=O)NCCCc2ccccc2)cc1,1.7,-5.6,-3.9,4.2,1.6,nt
CCn1nc(C(=O)OCC(=O)NCC(C)C)c2ccccc2c1=O,9.0,2.7,47.6,1.5,3.2,nt
CCCCN1C(=O)C(=O)N(CC(=O)N2N=C3/C(=C/c4ccco4)CCCC3C2c2ccco2)C1=O (stereo not drawn),-1.4,-3.4,62.2*,-1.6,3.1,nt
C=CCNc1sc(C(=O)c2ccc(C)cc2)c(N)c1C#N,-9.2,-6.8,95.9*,0.0,-4.8,-5.9
Cc1c(Cl)cccc1NC(=O)c1cccc(OC(F)F)c1,11.3,-3.8,32.6,7.0,1.9,50.2*
C[C@@H](NC(=O)C[C@@H]1C[C@H]2c3cc(NC(=O)Nc4ccccc4F)ccc3O[C@H]2[C@H](CO)O1)c1ccccc1,nt,nt,nt,nt,nt,5.8
SMILES,MITF TRPM1 HTS,APOBEC3G inh,PHOSPHO1 inh,Wnt act,APOBEC3A inh,esBAF inh
CN(CC(=O)N1CCCCCC1)S(=O)(=O)c1ccccc1,nt,-1.2,31.6,20.1,-3.6,57.2*
Cc1cccc(C(=O)OCC(=O)c2ccc3c(c2)OCO3)c1O,118.9*,-2.1,26.3,57.3*,5.8,5.6
CCCc1nc2ccc(NC(=O)c3cccs3)cc2c(=O)n1Cc1ccccc1Cl,5.6,-3.7,-4.0,-1.8,-0.2,nt
CO[C@H]1CN(C)C(=O)c2ccc(NS(=O)(=O)CC(F)(F)F)cc2OC[C@@H](C)NC[C@H]1C,nt,nt,nt,nt,nt,-3.2
CCOc1ccc(N/C(=C(/C(Cl)=C(Cl)Cl)[N+](=O)[O-])n2cncn2)cc1,nt,2.9,20.4,nt,-2.5,nt
O=C(Nc1nc2cc3c(cc2s1)OCO3)C1CCCCC1,75.5,-3.2,7.7,32.1*,0.6,nt
COc1cc(NC(=O)c2ccco2)c(OC)cc1NC(=O)CSc1ncc(-c2ccc(F)cc2)[nH]1,12.3,-7.0,74.0*,nt,-2.5,-3.3
CC(=O)Nc1c(O)nc(SCC(=O)Nc2cccc(C)c2)[nH]c1=O,3.4,-1.6,-3.2,nt,-2.0,-1.3
O=C(Nc1ccc(CN2CCOCC2)cc1)c1cccc(F)c1,88.1*,-6.2,3.6,nt,1.4,4.0
O=C(Nc1nc2ccc([N+](=O)[O-])cc2s1)c1c(F)cccc1F,25.0,-10.5,42.8,-0.4,-2.7,26.3
Cc1cccc(NC(=O)/C(C#N)=C/c2ccc[nH]2)c1C,12.7,-3.9,-7.5,6.8,1.0,48.8*
CNC(=S)NNC(=O)c1cccn(Cc2cccc(C(F)(F)F)c2)c1=O,nt,-7.7,-144.0,1.6,-5.4,-0.8
CO[C@@H]1CN(C)C(=O)c2cc(NC(=O)C3CC3)ccc2OC[C@@H](C)N(Cc2ccncc2)C[C@H]1C,nt,nt,nt,nt,nt,-3.4
C=CCn1c(C)cc(C(=O)CSc2nc3ccccc3c(=O)[nH]2)c1C,16.4,-0.6,19.9,44.1*,-0.6,12.2
CCc1ccc(NC(=S)Nc2cccc3cnccc23)cc1,6.9,-1.0,43.6,33.5*,1.2,62.4*
Cc1ccccc1Oc1ncnc2sccc12,9.5,-4.7,-18.1,nt,-2.4,12.2
O=C(Nc1cc(C(F)(F)F)ccc1N1CCOCC1)C1Cc2ccccc2CN1C(=O)c1ccco1 (stereo not drawn),-8.4,4.6,65.2*,-4.4,11.1,-11.7
c1ccc2oc(SCc3cn4ccccc4n3)nc2c1,37.5,-3.3,7.0,?,-3.1,nt
COc1cccc(-c2cc(C(=O)N3CCc4ccccc4C3)no2)c1,1.0,-5.1,-27.6,nt,-1.7,0.1
Cc1ccccc1NC(=O)Nc1ccc(C(F)(F)F)cc1,37.8,-7.4,23.9,38.1*,-5.1,nt
O=C(C[C@@H]1C[C@H]2c3cc(NC(=O)c4cccnc4)ccc3O[C@H]2[C@H](CO)O1)NCc1cc(F)ccc1F,nt,nt,nt,nt,nt,-3.3
Cc1ccc(C(=O)NCCc2c[nH]c3ccccc23)c(C)c1,76.3,-4.2,23.3,23.9,0.2,70.7*
Cc1cccc(C)c1NC(=O)CN1C(=O)C2CC=CCC2C1=O (stereo not drawn),0.8,-5.8,nt,-0.5,-2.4,-4.6
COc1cccc(/C=N/Nc2snc(SC)c2C#N)c1,26.1,-6.7,-26.6,nt,1.6,nt
COc1cccc(-c2nc(-c3cccs3)no2)c1,12.5,-7.6,32.1,-1.1,-3.1,-53.2
Clc1ccc(-n2nnc(-c3cccnc3)n2)cc1Cl,71.2,-13.5,17.7,32.2*,-5.9,82.6*
CCC(C)(C)n1nnnc1C(c1cc2cc3c(cc2[nH]c1=O)OCO3)N1CCCCC1 (stereo not drawn),4.7,-2.6,42.0,-1.5,-0.4,3.3
Cc1ccc(Nc2cc(C)c3c(O)cccc3n2)cc1C,111.1*,-2.1,12.9,0.6,0.1,24.8

# Bioassay records from PubChem BioAssay.
